Experimental data taken from PubChem BioAssay (NCI).
The panel holds about 79,000 compounds, 15% with a hit somewhere; the sample as a whole holds those more often. Rule as the data show it: active = growth inhibition above about 70%; inactive = the rest.

Experiments:
[1] = NCI Yeast Anticancer Drug Screen. Data for the rad50 strain (AID 155);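 also: 0% = growth of vehicle-only cultures of the same strain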; details: S. cerevisiae rad50 strain growth inhibition; at 50.0 µM; stronger effect = higher value
Method in brief: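 Inhibition values express reduced yeast growth in compound-treated cultures relative to vehicle-treated controls.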

[2] = NCI Yeast Anticancer Drug Screen. Data for the mec2-1 strain (AID 157); details: S. cerevisiae mec2-1 strain, at 50.0 µM, stronger effect = higher value
Method in brief: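 Cells of the genetically defined mec2-1 yeast strain are incubated with test compound. Inhibition of growth is calculated against vehicle-treated controls.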

[3] = NCI Yeast Anticancer Drug Screen. Data for the sgs1 mgt1 strain (AID 161);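 also: 0% = growth of cultures given vehicle only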; details: S. cerevisiae sgs1 mgt1 strain, at 50.0 µM, stronger effect = higher value
Method in brief: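 Inhibition of yeast growth, normalised to vehicle-treated controls, is reported for a strain bearing genetic alterations in DNA damage repair.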

[4] = NCI Yeast Anticancer Drug Screen. Data for the cln2 rad14 strain (AID 165);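 also: 0% = growth equal to vehicle treated cultures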; details: S. cerevisiae cln2 rad14 strain, at 50.0 µM, stronger effect = higher value
Method in brief: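 The screen exposed genetically defined yeast (cln2 rad14) to test compounds and scored growth inhibition relative to vehicle-treated controls.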

[5] = NCI Yeast Anticancer Drug Screen. Data for the bub3 strain (AID 167); details: S. cerevisiae bub3 mutant strain, at 50.0 µM, stronger effect = higher value
Method in brief: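 Steps: expose the mutant yeast strain to compound; grow alongside vehicle-treated cultures; measure growth; express inhibition against the vehicle cultures.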

[6] = NCI Yeast Anticancer Drug Screen. Data for the mlh1 rad18 strain (AID 175); details: S. cerevisiae mlh1 rad18 strain growth inhibition; at 50.0 µM; stronger effect = higher value
Method in brief: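 Compound-treated yeast growth, normalised to vehicle controls. Strain bears defined DNA repair mutations.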

Measured: growth inhibition

CCN(CC)C(=O)CCNC(C)Cc1c[nH]c2ccccc12 (centres undefined)
inactive: [1] -4.1% | [2] -13.7% | [3] 39.9% | [4] 22.1% | [5] 8.85% | [6] -37.5%

COC(=O)C1(O)c2ccccc2N=C2C1CCN2C (centres undefined)
inactive: [1] 15.1% | [2] -11.4% | [3] -8.85% | [4] 6.4% | [5] 6.3% | [6] 16.9%

COc1cc2c(cc1O)CNCC2c1ccc(O)c(C)c1 (centres undefined)
inactive: [1] -10.8% | [2] -14.6% | [3] 9.55% | [4] -13.8% | [5] -11.4% | [6] -4.7%

CSCCC(N)C(=O)O.[Pb] (centres undefined)
inactive: [1] -17.9% | [2] -10.3% | [3] 13.1% | [4] -40.4% | [5] -12.4% | [6] -20.2%

N#CCc1ccc(CC#N)cc1
inactive: [1] 14.1% | [2] -10.6% | [3] -2.8% | [4] 16.6% | [5] -5.1% | [6] 1.45%

CN(C)CCCc1c[nH]c2ccccc12
inactive: [1] -20.4% | [2] -6.6% | [3] -4.85% | [4] -7.5% | [5] -52.5% | [6] 8.25%

O=[N+]([O-])c1ccc(O)c(C=NCCN=Cc2cc([N+](=O)[O-])ccc2O)c1.[Ni+2]
inactive: [1] -30.6% | [2] 5.8% | [3] -3.9% | [4] -56.6% | [5] -3.8% | [6] -22.4%

NNC(=O)NNC(=O)NN
inactive: [1] -5.95% | [2] -3.1% | [3] -12.3% | [4] 1.65% | [5] -8.25% | [6] 9.9%

O=[C-]/C=C/c1ccccc1.[C-]#[O+].[C-]#[O+].[Fe+2].[c-]1ccccc1
inactive: [1] 21.8% | [2] 2.5% | [3] 5.95% | [4] -3% | [5] -7.1% | [6] 7.15%

CC(=O)Nc1ccc([N+](=O)[O-])c(C(F)(F)F)c1
inactive: [1] -4.2% | [2] -6.4% | [3] 9.05% | [4] 13.1% | [5] -3.9% | [6] 6.05%

O=C(N/N=C/c1cc(Cl)cc(Cl)c1[O-])c1ccccc1O.O=C(N/N=C/c1cc(Cl)cc(Cl)c1[O-])c1ccccc1O.[Cu+2]
inactive: [1] -6.05% | [2] -16.2% | [3] -17.8% | [4] -38.2% | [5] -12.7% | [6] 12.3%

CNC(C)Cc1ccccc1OC (centres undefined)
inactive: [1] -10.8% | [2] -12.4% | [3] -1.2% | [4] 2.65% | [5] -4.55% | [6] 11.4%

C[Si](C)(C)CN(N=O)C(N)=O
inactive: [1] 1.55% | [2] 3.4% | [3] -3.45% | [4] -25.2% | [5] 3.95% | [6] 9.45%

COC1CCC2NCCNC2C1 (centres undefined)
inactive: [1] 6.35% | [2] -6% | [3] -9.85% | [4] -22.9% | [5] -8.7% | [6] 2.5%

CCOC(=O)CC(Br)C(=O)CBr (centres undefined)
inactive: [1] -9.15% | [2] 11% | [3] 7.15% | [4] -17.8% | [5] 2.6% | [6] -9.6%

NC(=O)CI
inactive: [1] 30.8% | [2] 27.1% | [3] 38.1% | [4] 13.8% | [5] 18.5% | [6] 17.1%

CC(O)CN(CCN(CC(C)O)CC(C)O)CC(C)O.[Cl-].[Zn+2] (centres undefined)
inactive: [1] 14.9% | [2] 9.25% | [3] 17.4% | [4] 10.7% | [5] 8.8% | [6] 6.1%

Cc1ccc(C(=O)C(C)N)cc1C (centres undefined)
inactive: [1] -13.6% | [2] -13% | [3] -17.8% | [4] 15.2% | [5] 1.6% | [6] 22.4%

S=C1c2ccc(Cl)cc2-n2cnnc2C2CSCN12 (centres undefined)
inactive: [1] -4.1% | [2] 10.8% | [3] 7.9% | [4] 0.9% | [5] -6.1% | [6] 26.4%
